For eight compounds, growth results are on record in PubChem BioAssay (NCI).

This is part of a sample that, as a whole, favours compounds with a hit. Of some 83,000 tested, about 20% had one in any assay.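 How to read the values: 0–100, growth inhibition (40 = 60% inhibited); 0, no net growth; -100 to 0, cell death (-40 = 40% of starting cells died; -100 = all dead).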 Values without a mark were called inactive. Active and inactive are the calls of the source. How the source made its calls: active means growth percent below 10; inactive means the rest.

Among the test systems are NCI-H23 lung; NCI-H322M lung; HOP-62 NSCLC; NCI-H460 lung; HOP-92 NSCLC; A549/ATCC NSCLC; 786-0 renal; COLO 205 colon; DU-145 prostate; K-562 leukemia; MDA-MB-231 breast; RXF 393 renal; SF-268 CNS; SF-295 CNS; SF-539 CNS; UACC-257 melanoma; M14 melanoma; HCT-15 colon; MALME-3M melanoma.
What all share (test): NCI-60 one-dose screen, 48 h (100 = growth as untreated, 0 = no growth, -100 = all killed)
Settings in all cases: 10 µM unless noted

Take `O=C(Nc1ccc(-c2nc3cc4ccccc4cc3[nH]2)cc1)c1cccc(Br)c1`: the growth is 54.1% with NCI-H23 lung; 41.3% with NCI-H322M lung; 49.9% in the test with HOP-62 NSCLC; 6.74% (active) in the test on NCI-H460 lung; 72.6% in the test on HOP-92 NSCLC; 27% in the test on A549/ATCC NSCLC. The growth in the test on 786-0 renal is 17.6%; in the test on COLO 205 colon it was 34.6%; in the test with DU-145 prostate, 46.4%; in the test on K-562 leukemia, 26.7%; with MDA-MB-231 breast, 69.2%; with RXF 393 renal, 29%. The growth was 37% in the test on SF-268 CNS; -36.3% (active) in the test with SF-295 CNS; 30.8% in the test on SF-539 CNS; 42.3% in the test with UACC-257 melanoma; 34.2% in the test with M14 melanoma; 22.3% in the test with HCT-15 colon.
Turning to `NCCOc1ncccc1/C=C1\c2ccccc2-c2ccc([N+](=O)[O-])cc21`, the growth was -68.1% (active) with NCI-H23 lung; -23.4% (active) in the test on NCI-H322M lung; -60.1% (active) in the test with HOP-62 NSCLC; -46.1% (active) with NCI-H460 lung; -39.5% (active) in the test with HOP-92 NSCLC; -58.6% (active) in the test on A549/ATCC NSCLC. The growth in the test with 786-0 renal is -85.8% (active); in the test with COLO 205 colon it was -50.5% (active); in the test on DU-145 prostate, -34.4% (active); in the test with K-562 leukemia, 2.88% (active); in the test on MALME-3M melanoma it was -80.4% (active); in the test on MDA-MB-231 breast, -42.3% (active). The growth with RXF 393 renal was -88.6% (active); with SF-268 CNS it was -12.9% (active); with SF-295 CNS it was -36.6% (active); in the test with SF-539 CNS it was -83% (active); in the test on UACC-257 melanoma, 5.4% (active); in the test on M14 melanoma, -63.3% (active). In addition, in the test on HCT-15 colon, the growth is -26.4% (active).
Turning to `COc1ccc(C2=C(c3cccc(OC)c3)C(=O)c3ccc(C)nc3C2=O)cc1`, the growth with NCI-H23 lung is 37.5%; with NCI-H322M lung it was 76.4%; in the test on HOP-62 NSCLC, 34.4%; with NCI-H460 lung, 13.4%; with HOP-92 NSCLC it was 80%; with A549/ATCC NSCLC, 40.8%. The growth with 786-0 renal is 67.8%; with DU-145 prostate, 54.3%; with K-562 leukemia it was 19.9%; with MALME-3M melanoma it was 52.4%; in the test on MDA-MB-231 breast, 29.4%; in the test on RXF 393 renal, 33.3%. Further, the growth in the test on SF-268 CNS is 48%; in the test on SF-295 CNS, 56.2%; in the test with SF-539 CNS it was 43%; in the test on UACC-257 melanoma, 67.8%; with M14 melanoma, 42%; in the test with HCT-15 colon it was 18.6%.
Take `COC(=O)C1(C)COP(=O)(Nc2ccc(OC)cc2)OC1` (configuration not stated): the growth was 102% in the test with NCI-H23 lung; 90.3% in the test on NCI-H322M lung; 107% in the test on HOP-62 NSCLC; 109% in the test on NCI-H460 lung; 109% in the test on HOP-92 NSCLC; 98% in the test on A549/ATCC NSCLC. Further, the growth with 786-0 renal is 99.1%; in the test on COLO 205 colon, 109%; in the test with DU-145 prostate, 111%; in the test on MALME-3M melanoma it was 116%; in the test on MDA-MB-231 breast, 110%; in the test on RXF 393 renal, 113%. For the same compound, the growth is 103% in the test on SF-268 CNS; 107% in the test on SF-295 CNS; 104% with SF-539 CNS; 98.7% with UACC-257 melanoma; 102% with M14 melanoma; 108% with HCT-15 colon.
For the compound `O=C(Nc1ccc(N2CCNCC2)cn1)c1[nH]ncc1Nc1ncnc2sccc12`, the growth in the test with NCI-H23 lung is 18.4%; in the test on NCI-H322M lung, 59.1%; in the test with HOP-62 NSCLC, 73%; in the test on NCI-H460 lung, 43.1%; in the test with HOP-92 NSCLC, 52.5%; with A549/ATCC NSCLC, 4.12% (active). Further, the growth with 786-0 renal is -43.6% (active); in the test on COLO 205 colon it was 29%; in the test on DU-145 prostate, 41.9%; in the test on K-562 leukemia, -60.1% (active); in the test with MALME-3M melanoma, -67.7% (active); in the test on MDA-MB-231 breast, -35.8% (active). Further, the growth in the test with RXF 393 renal is 46.6%; in the test with SF-268 CNS, 40.8%; in the test with SF-295 CNS, 97.3%; in the test with SF-539 CNS, -28.8% (active); with UACC-257 melanoma, 69.8%; in the test on M14 melanoma it was -61.3% (active). The growth with HCT-15 colon was 69.7%.
For `NS(=O)(=O)c1ccc(CCN=C=S)cc1`, the growth in the test on NCI-H23 lung is 32.7%; with NCI-H322M lung it was 85.2%; in the test with HOP-62 NSCLC, 101%; with NCI-H460 lung it was 56.7%; with HOP-92 NSCLC, 23.4%; with A549/ATCC NSCLC, 71.5%. For the same compound, the growth was 20.8% in the test with 786-0 renal; -36.7% (active) in the test on COLO 205 colon; 6.92% (active) in the test with DU-145 prostate; 5.24% (active) with K-562 leukemia; 40.9% with MALME-3M melanoma; 15.6% with MDA-MB-231 breast. For the same compound, the growth is -36.3% (active) with RXF 393 renal; 53.3% with SF-268 CNS; 105% in the test with SF-295 CNS; 37.2% with SF-539 CNS; 24.7% with UACC-257 melanoma; 12.6% in the test with M14 melanoma. Also, in the test with HCT-15 colon, the growth is 0.368% (active).
Consider `O=C(/C=C/c1ccc(C(F)(F)F)cc1)c1ccc(Nc2nc(NCCO)nc(Nc3ccc(Cl)cc3)n2)cc1`, for which the growth in the test on NCI-H23 lung is 76.4%; in the test on NCI-H322M lung it was 86.1%; in the test with HOP-62 NSCLC it was 53.2%; in the test with NCI-H460 lung, 28.7%; with HOP-92 NSCLC, 70.5%; in the test with A549/ATCC NSCLC, 26.6%. The growth is -41% (active) with 786-0 renal; 58% in the test with DU-145 prostate; 12.5% in the test with K-562 leukemia; 96.3% in the test with MALME-3M melanoma; 59.3% with MDA-MB-231 breast; 42.8% with RXF 393 renal. In addition, the growth was 50.6% in the test with SF-268 CNS; 79.6% in the test on SF-295 CNS; 51.3% with SF-539 CNS; 92.1% in the test with UACC-257 melanoma; 54.7% in the test with M14 melanoma; 6.59% (active) in the test on HCT-15 colon.
As to `COc1ccc(C2c3ccc4ccccc4c3Oc3ncn(CCCn4ccnc4)c(=N)c32)cc1OC` (configuration not stated), the growth was 60.6% with NCI-H23 lung; 49.8% in the test with NCI-H322M lung; 73.4% in the test on HOP-62 NSCLC; 55.8% in the test with NCI-H460 lung; 24.3% in the test on HOP-92 NSCLC; 55.3% with A549/ATCC NSCLC. Moreover, the growth in the test with 786-0 renal was 68.4%; in the test with COLO 205 colon, 53.4%; with DU-145 prostate, 79%; in the test on K-562 leukemia, 15.6%; in the test with MDA-MB-231 breast it was 69.2%; in the test with RXF 393 renal, 73.2%. Besides, the growth is 89.5% in the test with SF-268 CNS; -7.39% (active) in the test with SF-295 CNS; 67.8% in the test on SF-539 CNS; 72.4% with UACC-257 melanoma; 49.6% in the test with M14 melanoma; 68.5% with HCT-15 colon.
